The values below come from PubChem BioAssay AID1508625 (Wald Lab, School of Medicine, Case Western Reserve …, 2021).

Molecules are shown by their SMILES.

This assay is described as follows: enhancers of NK cell killing of ovarian tumor cells, primary screen, imaging, OVCAR3, primary NK cells, calcein-AM imaging (AID 1508625).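 Also: compound given to NK cells 16 h before adding targets at 1.5 to 1 ratio.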 The following applies: OVCAR3 lysis by primary NK cells, at 5 µM; z-score: measured here: robust Z-score, single-point normalisation.
For the compound `COC(=O)c1ccc(C)c(NC(=O)c2ccc(C3SCC(=O)N3Cc3ccccc3)cc2)c1` (stereo unspecified), the corrected activity, negative = more killing is -5.82% and the z-score was -2.22.
Consider `COc1ccccc1CNC(=O)C(C)Oc1cccc(Cl)c1` (stereo unspecified), for which the corrected activity, negative = more killing is -1.41% and the z-score was -0.785.
Take `O=C(O)c1cccc(N2C(=O)c3ccc(C(=O)c4ccc5c(c4)C(=O)N(c4cccc(C(=O)O)c4)C5=O)cc3C2=O)c1`: the z-score is -0.363 and the corrected activity, negative = more killing is -1.17%.
As for `CC(=O)Nc1ccc(-n2c(C)ccc2C)c(C(=O)O)c1`, the corrected activity, negative = more killing is -2.26% and the z-score was -1.01.
In the case of `O=C(Nc1ccc(Br)cc1)c1ccccc1I`, the z-score was -0.444 and the corrected activity, negative = more killing is -1.25%.
On to `CC1CCCC(C(=O)OCc2ccccc2)N1` (stereo unspecified), for which the z-score is -1.64 and the corrected activity, negative = more killing was -4.16%.
Regarding `Cc1cc(Br)cc2c(N=NC(=O)c3ccccc3)c(O)[nH]c12`, the z-score is -0.646 and the corrected activity, negative = more killing is -1.64%.
For the compound `COc1ccccc1CNC(=O)CCS(=O)(=O)Cc1ccccc1C`, the corrected activity, negative = more killing was -4.37% and the z-score was -1.18.
Consider `CC1CCCN(c2ncnc3scc(-c4ccccc4)c23)C1` (stereo unspecified), for which the z-score was -0.85 and the corrected activity, negative = more killing was -2.34%.
On to `N#Cc1cc2c(N)c(C(=O)Nc3ccccc3Oc3ccccc3)sc2nc1N`, for which the corrected activity, negative = more killing is 0.0831% and the z-score is 0.0248.
Taken in the same sequence, the figures for `O=C(Nc1cccc2ccccc12)ON=Cc1ccc(F)cc1` were -4.41% and -1.4.
Consider `CCCC12CN3CC(C)(CN(C1)C(=O)c1ccccc1C3=O)C2=O`, for which the z-score is -1.98 and the corrected activity, negative = more killing is -4.81%.
Turning to `Cc1ccc(NC(=O)CSc2nc3c(cc2C#N)CCCCC3)cc1`, the z-score is 0.825 and the corrected activity, negative = more killing was 2.66%.
Regarding `Cc1onc(-c2ccccc2)c1C(=O)Nc1cccc2c1C(=O)c1ccccc1C2=O`, the z-score was -1.02 and the corrected activity, negative = more killing was -2.48%.
With `O=C(COc1ccccc1)NCCSc1nc2ccccc2s1`, the corrected activity, negative = more killing is -4.8% and the z-score was -1.81.
On to `O=C(CCn1c(=O)c2sccc2n(Cc2cc(=O)n3ccccc3n2)c1=O)NCc1ccc2c(c1)OCO2`, for which the corrected activity, negative = more killing is -7.55% and the z-score is -2.14.
The like results for `COC(=O)c1ccc(COC(=O)c2cnccn2)cc1` were, in that order, -1.44% and -0.802.
In the case of `COC(=O)c1ccc(CN2CCN3CCCC3C2C2CCCCC2)cc1` (stereo unspecified), the z-score was -1.21 and the corrected activity, negative = more killing is -2.78%.
On to `CCSc1ccc(NC(=O)CC2c3ccccc3Oc3ccccc32)cc1`, for which the corrected activity, negative = more killing was -7.71% and the z-score is -2.39.
Taken in the same sequence, the figures for `O=C1OC(c2cccc(Cl)c2)=NC1=Cc1ccc(Br)o1` were -4.19% and -1.78.
The like results for `COc1ccc(C=Nc2ccc(C(N)=O)cc2)cc1` were, in that order, -2.24% and -0.885.
`CC(=O)c1cccc(NC(=O)c2ccc(NS(=O)(=O)c3ccccc3)cc2)c1`: the z-score was -1.71 and the corrected activity, negative = more killing was -4.58%.
Take `COc1cc([N+](=O)[O-])ccc1N1C(=O)C2C3C=CC(CC3)C2C1=O` (stereo unspecified): the corrected activity, negative = more killing was 0.65% and the z-score was 0.231.
Regarding `CCOc1cc(C(=S)N2CCOCC2)ccc1OC(=O)Cc1ccccc1`, the z-score was -2.32 and the corrected activity, negative = more killing is -7.5%.
The like results for `N[n+]1cnn(CC(=O)c2ccccc2)c1` were, in that order, -2.46 and -7.75%.
Turning to `Cc1ccc(-n2cnc3cc(C(=O)NC4CCCC4)ccc32)cc1Cl`, the z-score is -0.921 and the corrected activity, negative = more killing is -3.42%.
Take `Cc1ccccc1C(=NS(=O)(=O)c1ccc(Br)cc1)Nc1ccccc1`: the corrected activity, negative = more killing is -3.32% and the z-score was -1.18.
For `O=[N+]([O-])c1ccc(C=Nn2c(CO)nc3ccccc32)cc1`, the corrected activity, negative = more killing is -5.03% and the z-score was -1.6.
As to `O=C(Nc1ccc2c(c1)CCC2)c1ccc2c(=O)n(C3CCCCC3)c(=S)[nH]c2c1`, the z-score was -0.766 and the corrected activity, negative = more killing is -2.41%.
With `CC(=O)C1C(=O)CC(c2ccccc2)CC1=O` (stereo unspecified), the corrected activity, negative = more killing is -5.17% and the z-score is -2.04.
The like results for `CCOc1ccc(NC(=O)Cn2c(=O)n(CCc3ccccc3)c(=O)c3c4c(sc32)CCCC4)cc1` were, in that order, -8.33% and -2.36.
On to `Cc1cccc(C)c1OCCNC(=O)c1cc2ccccc2o1`, for which the corrected activity, negative = more killing was -1.04% and the z-score is -0.579.
As to `CCc1cc(=O)oc2c(C)c(OCC(=O)c3cccc(OC)c3)ccc12`, the corrected activity, negative = more killing is -4.48% and the z-score is -1.67.
As to `CC(Oc1cccc(Cl)c1)C(=O)ON=C(N)c1ccncc1` (stereo unspecified), the z-score was 0.235 and the corrected activity, negative = more killing is 0.422%.
Take `Cc1c(C(=O)NCc2ccc(F)cc2)sc2ncn(Cc3ccccc3Cl)c(=O)c12`: the z-score is -0.998 and the corrected activity, negative = more killing was -2.74%.
As to `COc1ccc(OC)c(C2Nc3ccccc3NC3=C2C(=O)CC(C)(C)C3)c1` (stereo unspecified), the z-score was -1.85 and the corrected activity, negative = more killing was -5.96%.
Turning to `CCN(C(=O)c1c(-c2ccccc2)noc1C)C1CCCCC1`, the z-score was -0.905 and the corrected activity, negative = more killing is -2.37%.
As for `Cc1sc(NC(=O)C2c3ccccc3Oc3ccccc32)c(C(N)=O)c1C`, the z-score is -2.16 and the corrected activity, negative = more killing is -5.26%.
